Measurements as given in PubChem BioAssay (NCATS).
Inconclusive results are not listed. Activity calls are given as the source filed them. Calls follow the shape of the dose curve; as a rule, active = well fitted curve in the direction sought with a large enough effect; inconclusive = small, poorly fitted or top-dose-only effect, or another doubt; inactive = no such curve, though single readings can be large; an effect the other way counts as inactive or inconclusive.

What was measured:
[1] = target: Glutathione peroxidase 1 (Homo sapiens) (UniProt P07203); assay: Primary qHTS Assay for Inhibitors of Recombinant Selenoprotein Glutathione Peroxidase 1 (GPX1) (AID 1845191); also: nearly all actives have a fitted effect of over 65% in size; as to activity, negative = inhibition: % is scaled to controls: 0 for no effect and ±100 for the full control effect
Procedure, shortened: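 10 nM GPX1 + cpd, 30 min RT; start w/ 1 mM GSH, 0.5 mM cumene hydroperoxide, 0.5 mM NADPH, 100 nM GR, 0.01% BSA; buffer 50 mM Tris-HCl pH 7.5, 2 mM EDTA, 150 mM NaCl; Fl 340/450, 0 & 15 min.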

[2] = target: Phospholipid hydroperoxide glutathione peroxidase GPX4 (Homo sapiens) (UniProt P36969); assay: Primary qHTS Assay for Inhibitors of Recombinant Selenoprotein Glutathione Peroxidase 4 (GPX4) (AID 1845192); also: nearly all actives have a fitted effect of over 65% in size; as to activity change, negative = inhibition: series mostly up to about 50 µM; % is scaled to controls: 0 for no effect and ±100 for the full control effect
Procedure, shortened: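 NADPH consumption, followed by fluorescence at 340/450 nm between 0 and 15 min, reports GPX4 activity via coupled glutathione reductase (100 nM). Enzyme 200 nM was pre-exposed to compound 30 min; 0.5 mM cumene hydroperoxide and 1 mM GSH served as substrates.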

[3] = target: Luciferin 4-monooxygenase (Photinus pyralis) (UniProt P08659); assay: Primary firefly luciferase (FLuc) qHTS assay for identification of artifact compounds. (AID 1845220); also: nearly all actives have a fitted effect of over 60% in size;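 as to activity change, negative = inhibition: series mostly up to about 54 µM; plate controls were DMSO vehicle for no effect and no enzyme for full effect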
Procedure, shortened: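 FLuc 10 nM; luciferin 10 uM; ATP 10 uM; Tris-acetate pH 7.6, Mg-acetate 10 mM; 15 min RT preincubation; 5 min reaction; luminescence.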

[4] = Primary fluorescence-based thiol-reactive (MSTI) qHTS assay for identification of artifact compounds. (AID 1845221);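 also: series mostly up to about 54 µM; thiol-reactive compounds lower the probe fluorescence signal; nearly all actives have a fitted effect of over 65% in size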
Procedure, shortened: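 Reactivity toward the thiol probe MSTI (4 uM) is scored by fluorescence at Ex/Em 525/598 nm after 1 h at room temperature. Acetyl-MSTI and MSTI define the activity scale.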

[5] = tested on: Nanoluciferase (engineered Oplophorus gracilirostris luciferase); assay: Primary Nanoluciferase (NLuc) qHTS assay for identification of artifact compounds. (AID 1845222);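 also: NLuc secreted into diluted conditioned medium of S16 cells; series mostly up to about 54 µM; 0% = DMSO and -100% = no enzyme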
Procedure, shortened: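 NLuc from S16 cell medium (1:55) plus test compounds, 15 min, room temperature. Luminescence after Nano-Glo (1:100) addition, 5 min.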

[6] = Primary redox qHTS assay for identification of artifact compounds. (AID 1845223);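 also: 0% = DMSO and 100% = reference compound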
Procedure, shortened: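 Amplex Red (25 uM) and HRP (250 mU/mL) in HBSS, with compounds for 15 min, then 250 uM DTT for 30 min, room temperature, dark. Fluorescence 525/598 nm read; normalized to DMSO and 10 uM DA3003; Hill fit.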

Phospholipid hydroperoxide glutathione peroxidase GPX4 (Homo sapiens), sequence (P36969 whole entry, looked up): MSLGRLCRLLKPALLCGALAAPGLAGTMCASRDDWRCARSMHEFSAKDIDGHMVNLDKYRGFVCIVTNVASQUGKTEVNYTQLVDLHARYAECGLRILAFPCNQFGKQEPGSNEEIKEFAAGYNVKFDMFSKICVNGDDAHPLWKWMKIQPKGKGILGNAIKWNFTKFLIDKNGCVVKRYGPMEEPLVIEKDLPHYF
Glutathione peroxidase 1 (Homo sapiens), sequence (P07203 whole entry, looked up): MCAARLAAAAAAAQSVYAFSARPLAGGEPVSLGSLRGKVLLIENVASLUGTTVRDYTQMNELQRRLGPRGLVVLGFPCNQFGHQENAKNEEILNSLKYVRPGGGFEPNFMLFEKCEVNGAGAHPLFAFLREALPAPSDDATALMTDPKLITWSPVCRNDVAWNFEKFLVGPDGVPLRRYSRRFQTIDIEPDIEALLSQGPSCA

CC(C)/C=C1\NC(=O)C(C(C)C)n2c1nc1ccccc1c2=O (centres undefined)
inactive: Potency [1] | Potency [2] | Potency [3] | Potency [4] | Potency [5] | Potency [6]

COc1ccc(CN2CCN(CCCSc3cc(C(C)(C)C)c(O)c(C(C)(C)C)c3)CC2)c(OC)c1OC
inactive: Potency [1] | Potency [2] | activity change, negative = inhibition [3] 3.48% [at 11.6 µM] | activity change, negative = thiol reactive [4] 2.62% [at 11.5 µM] | activity, negative = inhibition [5] 3.22% [at 11.6 µM] | redox activity (% of DA3003) [6] 6.4% [at 11.5 µM]

CCC(C)C1NC(=O)C(Cc2ccccc2)NC(=O)C(CCCCCC(=O)C(O)CO)NC(=O)C2CCCCN2C1=O (centres undefined)
inactive: Potency [1] | Potency [2] | Potency [3] | Potency [4] | Potency [5] | Potency [6]

O=C(Nc1cccnc1)c1cc(-c2ccnc(F)c2)ccc1OCc1ccccc1
inactive: Potency [1] | Potency [2] | Potency [3] | Potency [4] | Potency [5] | Potency [6]

O=C(CN1C2=NCCN2c2ccccc21)c1ccc(-c2ccccc2)cc1
inactive: Potency [1] | Potency [2] | Potency [3] | Potency [4] | Potency [5] | Potency [6]

C=C1C(=O)O[C@@H]2C(OC(=O)/C(C)=C\C)/C(C)=C\C(=O)/C=C(\C)C[C@H](O)[C@@H]12 (some centres undefined)
inactive: Potency [1] | Potency [2] | Potency [3] | Potency [4] | Potency [5] | Potency [6]

CCC(C)C(=O)O[C@H]1[C@H](O)[C@@]2(COC(C)=O)C(CC1(C)C)C1=CCC3[C@@]4(C)CC[C@H](O[C@@H]5O[C@H](C(=O)O)[C@@H](O)[C@H](O)[C@H]5O)[C@@](C)(CO)C4CC[C@@]3(C)[C@]1(C)C[C@@H]2O (some centres undefined)
inactive: Potency [1] | Potency [2] | outcome [3] inactive [at 11.6 µM] | activity change, negative = thiol reactive [4] 57.8% [at 11.5 µM] | activity, negative = inhibition [5] 3.16% [at 11.6 µM] | redox activity (% of DA3003) [6] 14.3% [at 11.5 µM]

COc1nc2ccc(Br)cc2cc1[C@@H](c1ccccc1)[C@@](O)(CCN(C)C)c1cccc2ccccc12
inactive: Potency [1] | Potency [2] | Potency [3] | Potency [4] | Potency [6]

CCc1ccccc1OC[C@@H](O)CN[C@H]1CCCc2ccccc21
inactive: Potency [1] | Potency [2] | Potency [3] | Potency [4] | Potency [5] | Potency [6]

O=C(NCCN1CCC(n2c(=O)[nH]c3ccccc32)CC1)c1cc2cc(F)ccc2[nH]1
inactive: Potency [1] | Potency [2] | Potency [3] | Potency [4] | Potency [6]

COC(=O)c1ccc(N2CCN(C)CC2)c(NC(=O)c2cccc(OC)c2)c1
inactive: Potency [1] | Potency [2] | Potency [3] | Potency [4] | Potency [5] | Potency [6]

C/C=C(/C)C(=O)OC1CC(C)(C)CC2C3=CCC4C5(C)CCC(O[C@@H]6O[C@H](C(=O)O)[C@@H](O)[C@H](O)[C@H]6O[C@@H]6O[C@H](CO)[C@H](O)[C@H](O[C@@H]7OC[C@H](O)[C@H](O)[C@H]7O[C@@H]7O[C@H](CO)[C@@H](O)[C@H](O)[C@H]7O)[C@H]6O)C(C)(C)C5CCC4(C)C3(C)C(O)C(O)C12CO (some centres undefined)
inactive: activity, negative = inhibition [1] -3.11% [at 9.52 µM] | activity change, negative = inhibition [2] -1.81% [at 9.73 µM] | activity change, negative = inhibition [3] 1.87% [at 11.6 µM] | activity change, negative = thiol reactive [4] 199% [at 11.5 µM] | activity, negative = inhibition [5] 4.03% [at 11.6 µM] | redox activity (% of DA3003) [6] 15.7% [at 11.5 µM]

O=C(NCCCNC(=O)c1ccc[nH]c1=O)c1cc(-c2ccccc2)on1
inactive: Potency [1] | Potency [2] | Potency [3] | Potency [4] | Potency [6]

CC1(C)OC[C@H](NC(=O)Nc2ccc(Br)cc2Br)[C@H](c2ccccc2)O1
inactive: Potency [1] | Potency [2] | Potency [3] | Potency [4] | Potency [5] | Potency [6]

C=C1CC2OC(=O)C(=C)C2C(OC(=O)/C(C)=C\C)CC2(C)OC1=CC2=O (centres undefined)
inactive: Potency [1] | Potency [2] | Potency [3] | Potency [4] | Potency [5] | Potency [6]

O=C(NCCO)c1cccc(-c2cc(Nc3ccc(OC(F)(F)F)cc3)ncn2)c1
inactive: Potency [1] | Potency [2] | Potency [3] | Potency [4] | Potency [5] | Potency [6]

CC1(C)CC[C@]2(C(=O)O)[C@H](O)C[C@]3(C)C(=CCC4[C@@]5(C)CC[C@H](O[C@@H]6O[C@H](CO[C@@H]7OC[C@H](O)[C@H](O)[C@H]7O[C@@H]7OC[C@H](O)[C@H](O)[C@H]7O)[C@@H](O)[C@H](O)[C@H]6O)C(C)(C)C5CC[C@]43C)[C@@H]2C1 (some centres undefined)
inactive: Potency [1] | Potency [2] | outcome [3] inactive [at 11.6 µM] | activity change, negative = thiol reactive [4] 133% [at 11.5 µM] | redox activity (% of DA3003) [6] 16.3% [at 11.5 µM]

C=C1CC(=O)C2OC2(C)CC2OC(=O)C(=C)C2C(O)C1OC(=O)/C(C)=C\C (centres undefined)
inactive: Potency [1] | Potency [2] | Potency [3] | Potency [4] | Potency [5] | Potency [6]

C=C(C)C(=O)O[C@H]1[C@H]2C(=C)C(=O)O[C@@H]2/C=C(\CO)CC/C=C(/C=O)[C@@H]1O
inactive: Potency [1] | Potency [2] | Potency [3] | Potency [4] | Potency [5] | Potency [6]

CC#C[C@@H](CC(=O)O)c1ccc(OCc2ccc(CN3CCC4(C=Cc5ccccc54)CC3)s2)cc1
inactive: Potency [1] | Potency [2] | Potency [3] | Potency [4] | Potency [5] | Potency [6]

Cc1ccc(C)c(NS(=O)(=O)c2cc(C(=O)Nc3ccccc3-c3ccccc3)ccc2C)c1
inactive: Potency [1] | Potency [2] | Potency [3] | Potency [4] | Potency [5] | Potency [6]

CCOC(=O)C1(CCOc2ccccc2)CCN(Cc2ccc(O)c(Cl)c2)CC1
inactive: Potency [1] | Potency [2] | Potency [3] | Potency [4] | Potency [5] | Potency [6]

COCCN(C(=O)c1cc(OC)c(OC)c(OC)c1)c1nc(-c2ccccc2)cs1
inactive: Potency [1] | Potency [2] | Potency [3] | Potency [4] | Potency [5] | Potency [6]
